Laboratory results: the supplement of paper PMC10849652
About 8,800 targets were measured; listed, in parts, are those with a hit and a random draw of the rest. About 0.5% of all pairs of compound and target were hits.

Compound: CC1=CC=C(C=C1)SC2=C3C=C(SC3=CN=C2)C(=O)N
Experiment: log2 fold change, soluble protein after heating vs DMSO (PISA); higher = thermal stabilisation; K562 lysate, 10 uM; active = over 0.2 and 3.5 SD of the protein, either way, in both replicates (recomputed)
Outline: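 The values are log-two fold changes in thermal stability compared with solvent controls and come from duplicates. They were obtained by TMTpro 16plex LC-MS/MS, with channel sums equalised, on the supernatant after 21,000xg for 90 min. That supernatant came from crude K562 extract at 1 mg/mL protein treated with 10 μM compound for 30 min, heated for 3 min across 48°C-58°C, pooled and brought to 0.5% NP-40 at 4°C.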

UniProt Q9NX58, sequence (Q9NX58 whole entry, looked up): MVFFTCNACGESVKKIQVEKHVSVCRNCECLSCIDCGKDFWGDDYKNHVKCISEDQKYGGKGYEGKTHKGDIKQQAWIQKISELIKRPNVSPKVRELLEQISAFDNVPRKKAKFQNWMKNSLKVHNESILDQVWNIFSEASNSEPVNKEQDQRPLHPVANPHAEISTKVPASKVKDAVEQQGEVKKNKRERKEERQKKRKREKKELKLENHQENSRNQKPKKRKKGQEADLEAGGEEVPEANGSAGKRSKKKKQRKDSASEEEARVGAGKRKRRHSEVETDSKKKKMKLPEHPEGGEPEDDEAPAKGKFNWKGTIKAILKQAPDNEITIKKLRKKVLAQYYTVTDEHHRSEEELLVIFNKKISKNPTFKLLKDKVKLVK
UniProt Q15013, sequence (Q15013 whole entry, looked up): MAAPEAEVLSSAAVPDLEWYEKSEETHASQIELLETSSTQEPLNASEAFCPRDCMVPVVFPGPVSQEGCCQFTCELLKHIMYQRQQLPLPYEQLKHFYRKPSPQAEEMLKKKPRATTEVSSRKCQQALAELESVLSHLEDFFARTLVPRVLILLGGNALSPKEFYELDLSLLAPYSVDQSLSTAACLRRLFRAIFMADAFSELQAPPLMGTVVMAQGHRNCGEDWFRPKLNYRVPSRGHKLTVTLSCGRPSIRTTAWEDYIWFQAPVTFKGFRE
UniProt Q14149, sequence (Q14149 whole entry, looked up): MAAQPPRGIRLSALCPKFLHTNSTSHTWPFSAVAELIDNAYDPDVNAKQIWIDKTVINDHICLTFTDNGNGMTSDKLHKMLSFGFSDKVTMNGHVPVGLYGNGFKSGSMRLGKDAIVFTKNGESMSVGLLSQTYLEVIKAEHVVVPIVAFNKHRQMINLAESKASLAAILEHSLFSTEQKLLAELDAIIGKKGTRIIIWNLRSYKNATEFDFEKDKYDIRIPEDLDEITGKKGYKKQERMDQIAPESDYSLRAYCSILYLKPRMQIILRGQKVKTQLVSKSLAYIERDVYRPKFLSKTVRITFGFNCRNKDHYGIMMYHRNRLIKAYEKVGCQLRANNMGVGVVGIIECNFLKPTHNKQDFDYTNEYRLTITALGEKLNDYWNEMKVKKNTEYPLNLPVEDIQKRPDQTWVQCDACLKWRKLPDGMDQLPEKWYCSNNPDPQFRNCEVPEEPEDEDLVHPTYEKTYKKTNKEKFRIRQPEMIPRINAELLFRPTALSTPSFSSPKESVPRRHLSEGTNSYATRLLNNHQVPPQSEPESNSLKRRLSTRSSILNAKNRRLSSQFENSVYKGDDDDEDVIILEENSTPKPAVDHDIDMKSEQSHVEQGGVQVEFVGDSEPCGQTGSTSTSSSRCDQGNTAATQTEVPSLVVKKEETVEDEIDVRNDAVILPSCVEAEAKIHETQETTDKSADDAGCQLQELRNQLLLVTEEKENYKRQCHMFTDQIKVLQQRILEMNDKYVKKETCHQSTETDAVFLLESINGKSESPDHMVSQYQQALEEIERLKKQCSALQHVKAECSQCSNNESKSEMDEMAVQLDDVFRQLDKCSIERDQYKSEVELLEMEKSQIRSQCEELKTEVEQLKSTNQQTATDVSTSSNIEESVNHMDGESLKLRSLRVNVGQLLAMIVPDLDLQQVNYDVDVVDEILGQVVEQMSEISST
UniProt Q9Y2X0, sequence (Q9Y2X0 whole entry, looked up): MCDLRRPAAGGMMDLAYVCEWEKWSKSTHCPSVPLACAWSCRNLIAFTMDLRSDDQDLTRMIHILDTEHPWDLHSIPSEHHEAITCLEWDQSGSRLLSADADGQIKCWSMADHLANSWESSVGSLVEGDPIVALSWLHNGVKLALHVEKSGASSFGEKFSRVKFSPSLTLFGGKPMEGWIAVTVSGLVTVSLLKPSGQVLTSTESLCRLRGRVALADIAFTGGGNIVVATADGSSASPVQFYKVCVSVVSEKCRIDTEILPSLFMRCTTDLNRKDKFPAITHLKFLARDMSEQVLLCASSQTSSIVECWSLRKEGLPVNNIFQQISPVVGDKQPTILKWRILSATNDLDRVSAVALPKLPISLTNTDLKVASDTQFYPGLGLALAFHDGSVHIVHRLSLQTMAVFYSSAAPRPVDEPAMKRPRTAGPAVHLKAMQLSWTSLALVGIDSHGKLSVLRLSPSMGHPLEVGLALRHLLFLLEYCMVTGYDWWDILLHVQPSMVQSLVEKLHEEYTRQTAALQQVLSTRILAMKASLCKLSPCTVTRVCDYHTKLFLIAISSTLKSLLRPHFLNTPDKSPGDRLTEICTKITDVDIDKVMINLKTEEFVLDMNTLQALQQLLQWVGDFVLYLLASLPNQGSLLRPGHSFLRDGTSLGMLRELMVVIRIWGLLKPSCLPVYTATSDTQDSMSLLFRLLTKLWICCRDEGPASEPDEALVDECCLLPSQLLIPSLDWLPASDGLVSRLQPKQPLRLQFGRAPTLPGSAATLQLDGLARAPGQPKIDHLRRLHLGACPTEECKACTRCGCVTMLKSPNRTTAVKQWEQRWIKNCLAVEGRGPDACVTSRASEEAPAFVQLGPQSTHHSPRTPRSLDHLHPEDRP
UniProt Q9Y448, sequence (Q9Y448 whole entry, looked up): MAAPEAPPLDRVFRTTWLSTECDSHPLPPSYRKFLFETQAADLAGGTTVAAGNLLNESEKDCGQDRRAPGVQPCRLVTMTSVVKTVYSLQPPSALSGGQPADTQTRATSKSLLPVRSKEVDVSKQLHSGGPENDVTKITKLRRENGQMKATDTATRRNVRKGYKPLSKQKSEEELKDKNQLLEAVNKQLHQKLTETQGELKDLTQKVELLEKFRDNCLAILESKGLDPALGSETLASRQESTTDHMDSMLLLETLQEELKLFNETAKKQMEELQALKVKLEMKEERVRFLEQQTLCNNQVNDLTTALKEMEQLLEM
UniProt Q9H9A6, sequence (Q9H9A6 whole entry, looked up): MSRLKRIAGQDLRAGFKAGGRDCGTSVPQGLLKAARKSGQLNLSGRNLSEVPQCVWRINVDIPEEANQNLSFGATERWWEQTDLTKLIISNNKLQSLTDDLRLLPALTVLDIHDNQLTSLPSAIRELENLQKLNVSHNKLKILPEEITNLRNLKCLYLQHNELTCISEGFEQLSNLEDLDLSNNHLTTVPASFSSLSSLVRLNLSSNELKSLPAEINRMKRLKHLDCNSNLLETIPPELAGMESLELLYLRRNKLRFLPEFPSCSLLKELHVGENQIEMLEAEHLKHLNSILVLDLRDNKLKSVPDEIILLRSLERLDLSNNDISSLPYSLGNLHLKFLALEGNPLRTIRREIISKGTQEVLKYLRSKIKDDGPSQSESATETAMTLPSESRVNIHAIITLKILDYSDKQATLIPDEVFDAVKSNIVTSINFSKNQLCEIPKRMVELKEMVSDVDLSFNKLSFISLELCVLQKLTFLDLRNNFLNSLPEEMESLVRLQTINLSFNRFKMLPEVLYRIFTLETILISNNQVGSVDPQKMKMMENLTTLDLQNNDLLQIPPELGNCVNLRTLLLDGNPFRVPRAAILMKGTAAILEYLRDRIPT
UniProt Q99661, sequence (Q99661 whole entry, looked up): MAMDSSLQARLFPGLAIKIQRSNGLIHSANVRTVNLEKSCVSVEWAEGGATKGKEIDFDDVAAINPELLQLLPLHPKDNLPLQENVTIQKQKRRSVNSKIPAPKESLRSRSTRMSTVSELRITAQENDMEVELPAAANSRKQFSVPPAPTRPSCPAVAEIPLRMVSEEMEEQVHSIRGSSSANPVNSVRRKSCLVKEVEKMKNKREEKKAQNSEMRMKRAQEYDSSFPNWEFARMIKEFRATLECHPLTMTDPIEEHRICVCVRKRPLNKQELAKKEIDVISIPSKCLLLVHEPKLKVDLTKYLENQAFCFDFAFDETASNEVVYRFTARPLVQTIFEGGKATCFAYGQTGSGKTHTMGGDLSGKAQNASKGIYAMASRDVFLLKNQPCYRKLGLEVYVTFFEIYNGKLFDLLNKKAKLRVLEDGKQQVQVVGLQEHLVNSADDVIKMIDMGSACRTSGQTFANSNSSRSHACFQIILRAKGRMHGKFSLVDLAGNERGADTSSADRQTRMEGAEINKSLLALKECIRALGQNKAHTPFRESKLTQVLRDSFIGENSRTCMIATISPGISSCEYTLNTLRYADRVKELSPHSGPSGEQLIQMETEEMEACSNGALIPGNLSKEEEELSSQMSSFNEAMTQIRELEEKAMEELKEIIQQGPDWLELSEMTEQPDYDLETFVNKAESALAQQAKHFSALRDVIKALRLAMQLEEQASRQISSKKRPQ
UniProt P40692, sequence (P40692 whole entry, looked up): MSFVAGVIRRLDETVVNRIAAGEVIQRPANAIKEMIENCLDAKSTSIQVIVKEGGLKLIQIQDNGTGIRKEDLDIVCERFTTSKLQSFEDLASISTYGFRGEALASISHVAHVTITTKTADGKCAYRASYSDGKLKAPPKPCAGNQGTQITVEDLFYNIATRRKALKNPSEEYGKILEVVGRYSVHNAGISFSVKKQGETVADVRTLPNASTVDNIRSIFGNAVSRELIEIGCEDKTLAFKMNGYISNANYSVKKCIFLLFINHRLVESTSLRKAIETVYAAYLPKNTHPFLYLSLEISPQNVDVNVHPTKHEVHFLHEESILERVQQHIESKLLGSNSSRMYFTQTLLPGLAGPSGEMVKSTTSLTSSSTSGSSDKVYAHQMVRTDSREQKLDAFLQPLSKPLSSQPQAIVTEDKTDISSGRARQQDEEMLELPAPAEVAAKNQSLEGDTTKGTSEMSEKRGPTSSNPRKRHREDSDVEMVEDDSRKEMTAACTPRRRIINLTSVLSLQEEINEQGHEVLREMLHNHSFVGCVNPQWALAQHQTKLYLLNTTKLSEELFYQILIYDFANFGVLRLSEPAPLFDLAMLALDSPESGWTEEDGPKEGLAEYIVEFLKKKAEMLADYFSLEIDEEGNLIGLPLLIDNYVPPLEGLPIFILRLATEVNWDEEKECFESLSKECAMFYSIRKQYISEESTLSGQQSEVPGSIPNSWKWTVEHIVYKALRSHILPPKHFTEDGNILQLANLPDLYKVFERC

| Target | log2 fold change |
| --- | --- |
| MARK2 (UniProt E9PC69) | 0.012 (inactive) |
| MICU1 isoform 3 (UniProt Q9BPX6) | 0.019 (inactive) |
| MED12 isoform 2 (UniProt Q93074) | 0.02 (inactive) |
| LYAR (UniProt Q9NX58) | 0.038 (inactive) |
| MLH1 (UniProt P40692) | 0.03 (inactive) |
| MIPEP (UniProt Q99797) | 0.003 (inactive) |
| MAD2L1BP isoform 3 (UniProt Q15013) | -0.05 (inactive) |
| LIG4 (UniProt P49917) | 0.109 (inactive) |
| MCUB (UniProt Q9NWR8) | 0.204 (inactive) |
| MOCS1 isoform 8 (UniProt Q9NZB8) | -0.002 (inactive) |
| MAP3K4 (UniProt Q9Y6R4) | -0.027 (inactive) |
| MAPKAPK2 (UniProt P49137) | 0 (inactive) |
| MAPK9 (UniProt P45984) | -0.015 (inactive) |
| MCMBP isoform 2 (UniProt Q9BTE3) | 0.005 (inactive) |
| MRPL15 (UniProt Q9P015) | -0.023 (inactive) |
| MRPL10 isoform 2 (UniProt Q7Z7H8) | 0.042 (inactive) |
| MORC3 (UniProt Q14149) | -0.027 (inactive) |
| LRRC40 (UniProt Q9H9A6) | -0.007 (inactive) |
| LARP4B (UniProt Q92615) | 0.014 (inactive) |
| MAP1S (UniProt Q66K74) | 0.006 (inactive) |

| Target | log2 fold change |
| --- | --- |
| LTN1 isoform 3 (UniProt O94822) | 0.019 (inactive) |
| MCCC1 (UniProt Q96RQ3) | 0.013 (inactive) |
| MAP2K1 (UniProt Q02750) | -0.004 (inactive) |
| MORC2 (UniProt Q9Y6X9) | 0.004 (inactive) |
| KNSTRN (UniProt Q9Y448) | 0.002 (inactive) |
| MORF4L1 isoform 2 (UniProt Q9UBU8) | 0.021 (inactive) |
| KIF2C (UniProt Q99661) | 0.016 (inactive) |
| MRPL30 isoform 2 (UniProt Q8TCC3) | 0.087 (inactive) |
| L3HYPDH (UniProt Q96EM0) | -0.024 (inactive) |
| MED16 (UniProt Q9Y2X0) | 0.005 (inactive) |
| KIFC1 (UniProt Q9BW19) | 0.002 (inactive) |
| MGAT5 (UniProt Q09328) | 0.014 (inactive) |
| MICU2 (UniProt Q8IYU8) | 0.013 (inactive) |
| MAPKAPK3 (UniProt Q16644) | 0.033 (inactive) |
| KIF4A (UniProt O95239) | 0.048 (inactive) |
| MAP11 (UniProt Q8WVR3) | 0.078 (inactive) |
| KLC2 (UniProt Q9H0B6) | -0.012 (inactive) |
| MAP2K5 (UniProt Q13163) | -0.211 (inactive) |
| METTL7A (UniProt Q9H8H3) | -0.035 (inactive) |
